Assay results from PubChem BioAssay (NCATS).
Calls of active or inactive are those of the source. The call rests on the fitted dose curve; in most records, active means well fitted curve in the direction sought with a large enough effect; inconclusive means small, poorly fitted or top-dose-only effect, or effect the other way, or another doubt; inactive means no such curve, though single readings can be large or run the other way.

Experiment: Inducers of the Endoplasmic Reticulum Stress Response (ERSR) in human glioma: Validation (AID 504836)
Details: human glioma cells, ER stress response reporter; series mostly up to 38.3 µM
How it was run: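 ERSR induction read as luciferase luminescence (Bright-Glo, 10 min at room temperature) in stably transfected human U87-MG glioma cells exposed to compounds for 16 h, using GRP78 as sensor.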
With `CO[C@@]1(NC(=O)CSCC#N)C(=O)N2C(C(=O)O)=C(CSc3nnnn3C)CS[C@@H]21` the outcome was “inactive”.
For `CC(CCc1ccc(O)cc1)NCCc1ccc(O)c(O)c1` (stereo unspecified), the outcome was “inactive”.
With `CCOC(=O)C1=C(C)NC(C)=C(C(=O)OC)C1c1cccc([N+](=O)[O-])c1` (stereo unspecified) the outcome was “inactive”.
For `CC(C)NNC(=O)c1ccncc1`, the outcome was “inactive”.
With `NCCCNCCSP(=O)(O)O` the outcome was “inactive”.
With `CCN1CCC[C@H]1CNC(=O)c1cc(S(N)(=O)=O)ccc1OC` the outcome was “inactive”.
For `Nc1ccc(S(=O)(=O)Nc2ccnn2-c2ccccc2)cc1`, the outcome was “inactive”.
With `FC(F)(F)c1ccccc1-n1ccnc1` the outcome was “inactive”.
For `O=C(O)CCCCCCCC(=O)O`, the outcome was “inactive”.
For `CC(=O)Oc1cc(C(C)C)c(OCCN(C)C)cc1C`, the outcome was “inactive”.
For `CC(=O)OC(C)C[N+](C)(C)C` (stereo unspecified), the outcome was “inactive”.
